Test results as given in the supplement of paper PMC13380429.

Experiments:
[1] = test system: Vero E6 infected with SARS-CoV-2; assay: morphology score (similarity to uninfected cells); higher = more like uninfected cells; details: 24 h
[2] = test system: Vero E6 infected with SARS-CoV-2; assay: SARS-CoV-2 infection rate relative to infected DMSO; higher = more infection, active = 60 or less; details: 24 h

Structure (SMILES)	morphology score [1]	SARS-CoV-2 infection rate [2]
Nc1ncnc2c1ncn2CCOCP(=O)(O)O [adefovir] (10 µM)	-0.0616	110% (inactive)
CS(=O)(=O)Nc1ccc(-c2coc3cc(OCc4cccc(C(=O)O)c4)ccc3c2=O)cc1 (10 µM)	0.0543	97% (inactive)
O.O.O.O.O=C([O-])CC(O)(CC(=O)[O-])C(=O)[O-].[Li+].[Li+].[Li+] [lithium-citrate] (10 µM)	0.239	89% (inactive)
CCn1c2ccccc2c2cc(Nc3ccnc(NCCCN4CCOCC4)n3)ccc21 (0.833333 µM)	0.235	93% (inactive)
CS(=O)(=O)c1ccc(-c2nnc(/C=C/c3nnc(-c4ccc(C#N)cc4)o3)n2-c2ccccc2Cl)nc1 (10 µM)	0.0833	99% (inactive)
N=C(N)NCCN1CCCCCCC1 [guanethidine] (10 µM)	-0.0499	109% (inactive)
Fc1ccc(C(OCCN2CCN(C/C=C/c3ccccc3)CC2)c2ccc(F)cc2)cc1 (10 µM)	0.456	65.5% (inactive)
CN1CCc2cc(Cl)c(O)cc2[C@@H](c2ccccc2)C1 (10 µM)	0.0172	108% (inactive)
CN(C)CC[C@@H](c1ccc(Cl)cc1)c1ccccn1 [chlorphenamine] (10 µM)	0.0978	97.8% (inactive)
CC(C)[C@@H](C)/C=C/[C@@H](C)[C@H]1CC[C@H]2/C(=C/C=C3\C[C@@H](O)CC[C@@H]3C)CCC[C@]12C [dihydrotachysterol] (10 µM)	0.121	106% (inactive)
COc1ccc2cc1Oc1cc3c(cc1OC)CC[N+](C)(C)[C@H]3Cc1ccc(cc1)Oc1c(OC)c(OC)cc3c1[C@@H](C2)[N+](C)(C)CC3 [metocurine] (10 µM)	0.103	104% (inactive)
